# Results from PubChem BioAssay AID1259420 (Broad Institute, 2018).
# In all, about 1,000 compounds went through this assay and about 250 (25%) were called active. Roughly 31% stayed inconclusive and do not appear here. A selection follows. Potency and affinity values are given separately. A number with no mark means an inactive call. How the calls were made is not given here.
# Assay: T. gondii intracellular growth, IFN-gamma absent, dose response, cell-based (AID 1259420);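 further: host cells were HeLa; final incubation lasted 72 hours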
# Details: Toxoplasma gondii growth in host cells, no IFN-gamma
smiles,measurement,setting,value
Cc1ccccc1-c1ccc([C@H]2[C@H](CO)N3CCCCN(S(=O)(=O)Cc4ccccc4)C[C@@H]23)cc1,max activity,at 19.5 µM unless noted,27%
O=C(NCC1CC1)C1CN(C(=O)c2ccoc2)CC12CCOCC2 (configuration not stated),max activity,at 19.5 µM unless noted,10.2% [at 0.16 µM]
CS(=O)(=O)N1CC(=O)N2[C@H](C1)[C@@H](c1ccc(C#CCC3CCCC3)cc1)[C@@H]2CO,max activity,at 19.5 µM unless noted,17.8% [at 0.3 µM]
Cc1ccccc1S(=O)(=O)N1CC[C@H]2[C@H](CO)Nc3ccc(-c4ccc(F)cc4)cc3[C@H]21,max activity,at 19.5 µM unless noted,-15.5% [at 5 µM]
CC(C)CNC(=O)C1Cn2ccnc2C2(CCN(c3ncccn3)CC2)O1 (configuration not stated),max activity,at 19.5 µM unless noted,-6.18%
Fc1cccc(CN2CCC3(CC2)CC(OCC2CC2)CO3)c1 (configuration not stated),max activity,at 19.5 µM unless noted,-29.4% [at 10 µM]
COc1cccc(-c2nn(CC3CC3)c3c2[C@@H]2CN(C(=O)c4ccccc4)C[C@@H]2C3)c1,max activity,at 19.5 µM unless noted,29.4%
O=C(Cc1cccnc1)N1CC(=O)N2[C@H](CO)[C@H](c3ccc(/C=C/c4ccccc4)cc3)[C@@H]2C1,max activity,at 19.5 µM unless noted,-6.67% [at 10 µM]
COCC(=O)N1CC(=O)N2[C@H](CO)[C@@H](c3ccc(-c4ccccc4F)cc3)[C@H]2C1,max activity,at 19.5 µM unless noted,10.5% [at 0.3 µM]
O=C(Cc1cccnc1)N1CC(=O)N2[C@H](CO)[C@@H](c3ccc(/C=C/c4ccccc4)cc3)[C@@H]2C1,max activity,at 19.5 µM unless noted,14.8%
O=C(Cc1cccnc1)N1CC(=O)N2[C@H](CO)[C@@H](c3ccc(/C=C/c4ccccc4)cc3)[C@H]2C1,max activity,at 19.5 µM unless noted,15.6%
Cc1ccccc1-c1ccc([C@@H]2[C@H](CO)N3C(=O)CN(C(=O)c4ccncc4)C[C@@H]23)cc1,max activity,at 19.5 µM unless noted,13%
COC(=O)/C=c1\sc2nc(=O)c(C)nn2c1=O,max activity,at 19.5 µM unless noted,-11.2% [at 10 µM]
Cc1nc(N2CCCC2)nc2c1CCN(S(=O)(=O)c1ccccc1)CC2,max activity,at 19.5 µM unless noted,-5.81% [at 10 µM]
COc1ccccc1-c1ccc(C2[C@@H]3CN(S(=O)(=O)c4ccc(C)cc4)C[C@H]2N3)cc1 (some centres not stated),max activity,at 19.5 µM unless noted,22.8%
Cc1cccc(S(=O)(=O)N2CCc3nc(-c4cnn(C)c4)nc(NC4CC4)c3C2)c1,max activity,at 19.5 µM unless noted,-22.6% [at 1.2 µM]
COc1ccc(S(=O)(=O)N2CCC(c3nc4ccc(-c5ccncc5)cn4n3)CC2)cc1,max activity,at 19.5 µM unless noted,-32.4% [at 10 µM]
CC(C)(C)NC(=O)[C@@H]1CC2CCCCC2CN1C[C@@H](O)[C@H](Cc1ccccc1)NC(=O)[C@H](CC(N)=O)NC(=O)c1ccc2ccccc2n1 (some centres not stated),max activity,at 19.5 µM unless noted,-8.44%
CC/C(=C(\c1ccccc1)c1ccc(OCCN(C)C)cc1)c1ccccc1,max activity,at 19.5 µM unless noted,22.1%
CCCNC(=O)c1cc(-c2ccn(CC3CC3)n2)n2ccccc12,max activity,at 19.5 µM unless noted,-19.1% [at 10 µM]
Cc1ccc(-c2cc(O)c3c(c2)CN(C(=O)CCN2CCCO2)CCO3)s1,max activity,at 19.5 µM unless noted,12.4% [at 10 µM]
N#Cc1ccc(-c2ccc([C@@H]3[C@@H](CO)N4C(=O)CNC[C@H]34)cc2)cc1,max activity,at 19.5 µM unless noted,33.8%
O=C1CNC[C@@H]2[C@H](c3ccc(C#Cc4cccnc4)cc3)[C@H](CO)N12,max activity,at 19.5 µM unless noted,16.3%
O=S1(=O)c2ccccc2C2(CCN(CC3CC3)C2)N1Cc1ccc(F)cc1 (configuration not stated),max activity,at 19.5 µM unless noted,13.7%
CN(Cc1ccccn1)C(=O)C1=NOC2(CCN(S(=O)(=O)c3cccc(F)c3)C2)C1 (configuration not stated),max activity,at 19.5 µM unless noted,-20.7% [at 10 µM]
CC(C)n1c(C(=O)Nc2cccc(F)c2)nc2c1CCN(Cc1ccccc1)C2,max activity,at 19.5 µM unless noted,-15.6% [at 10 µM]
CCC(=O)N1CC(=O)N2[C@H](CO)[C@H](c3ccc(C#CCC(C)C)cc3)[C@H]2C1,max activity,at 19.5 µM unless noted,13.7%
O=C1CNC[C@@H]2[C@H](c3ccc(C#Cc4cccnc4)cc3)[C@@H](CO)N12,max activity,at 19.5 µM unless noted,-12.5% [at 0.16 µM]
COC1CCCC(C(=O)N2CCC3(CC2)C(=O)Nc2ccc(-c4ccc(C(C)=O)cc4)cc23)C1 (configuration not stated),max activity,at 19.5 µM unless noted,-15.4% [at 10 µM]
CC(C)CC#Cc1ccc([C@@H]2[C@H](CO)N3C(=O)CN(C(=O)c4cccc(F)c4)C[C@@H]23)cc1,max activity,at 19.5 µM unless noted,12.3% [at 1.2 µM]
CC(C)CC#Cc1ccc([C@H]2[C@@H](CO)N3C(=O)CN(C(=O)Nc4cc(F)ccc4F)C[C@H]23)cc1,max activity,at 19.5 µM unless noted,17.1%
CC(C)CC#Cc1ccc([C@H]2[C@H]3CN(C(=O)Nc4cc(F)ccc4F)CC(=O)N3[C@H]2CO)cc1,max activity,at 19.5 µM unless noted,31.4%
CC(C)CC#Cc1ccc([C@H]2[C@@H](CO)N3C(=O)CN(C(=O)c4cccc(F)c4)C[C@H]23)cc1,max activity,at 19.5 µM unless noted,19.6%
COc1ccc(CN2CCC3(CC(n4cnnc4)CO3)C2)cc1 (configuration not stated),max activity,at 19.5 µM unless noted,41.3%
O=C(Cc1cccnc1)N1CC(=O)N2[C@H](CO)[C@H](c3ccc(C#CC4CCCCC4)cc3)[C@@H]2C1,max activity,at 10 µM,-8.18%
same,max activity,at 19.5 µM,7.75%
O=C(CC(F)(F)F)N1C[C@@H]2[C@H](c3ccccc31)[C@H](CO)N2CC1CCOCC1,max activity,at 19.5 µM unless noted,-6.58% [at 5 µM]
CN(C)C(=O)c1ccc(-c2ccc([C@H]3[C@H](CO)N4C(=O)CN(C(=O)CC5CC5)C[C@@H]34)cc2)cc1,max activity,at 19.5 µM unless noted,-9.43% [at 0.3 µM]
O=C(C1CCCCC1)N1[C@H](CO)[C@@H]2c3ccccc3N(S(=O)(=O)c3ccccc3)C[C@@H]21,max activity,at 19.5 µM unless noted,10.6% [at 5 µM]
CN(C)C(=O)c1cccc(-c2ccc(C3[C@H]4CNC[C@@H]3N4Cc3ccccc3C(F)(F)F)cc2)c1 (some centres not stated),max activity,at 19.5 µM unless noted,-11.4%
COc1ccc(C#Cc2ccc3c(c2)[C@H]2[C@H](CCN2C(=O)c2cnccn2)[C@H](CO)N3)cc1,max activity,at 19.5 µM unless noted,21.9%
COCC(=O)N1CC(=O)N2[C@H](CO)[C@@H](c3ccc(-c4ccncc4)cc3)[C@H]2C1,max activity,at 19.5 µM unless noted,9.86% [at 2.6 µM]
CC(C)c1ccc(C(=O)N=C(N)N)cc1S(C)(=O)=O,max activity,at 19.5 µM unless noted,-6.61% [at 10 µM]
O=C1CNC[C@H]2[C@@H](c3ccc(C#Cc4cccnc4)cc3)[C@@H](CO)N12,max activity,at 19.5 µM unless noted,-4.61% [at 1.2 µM]
NCCCCCCNS(=O)(=O)c1ccc2c(Cl)cccc2c1,max activity,at 19.5 µM unless noted,-5.19% [at 10 µM]
NC(=O)CN1CCOCCOCCN(CC(N)=O)CCOCC1,max activity,at 19.5 µM unless noted,5.9% [at 5 µM]
COCCN(CCOC)C(=O)c1cc2c(c3ccccc3n2CC2CC2)n1-c1ncccn1,max activity,at 19.5 µM unless noted,18%
CN(C)S(=O)(=O)N1C[C@@H]2CN(Cc3ccoc3)CCO[C@H]2C1,max activity,at 19.5 µM unless noted,-18.6%
COC[C@H]1CN(C)C[C@]12CCN(C(=O)c1cc3ccccc3s1)C2,max activity,at 19.5 µM unless noted,11.6%
O=S1(=O)c2ccccc2OCC2(CCN(Cc3ccccc3)CC2)CN1CC1CC1,max activity,at 19.5 µM unless noted,19.2%
CCN1[C@@H]2CCN(C(=O)CC3CC3)CC[C@@H]2Oc2ccccc2S1(=O)=O,max activity,at 19.5 µM unless noted,19.2% [at 1.2 µM]
O=C(NCc1cncc2c1CCN(Cc1cccc(F)c1)C2)C1CC1,max activity,at 5 µM,9.94%
same,max activity,at 19.5 µM,14%
CC(=O)N1CCN(C(C)C)C(c2nnc3ccc(C(=O)N4CCCC4)cn23)C1 (configuration not stated),max activity,at 19.5 µM unless noted,-12.1% [at 10 µM]
O=S(=O)(c1cccc(F)c1)N1CC[C@@H]2[C@H]1c1cc(Br)ccc1N[C@@H]2CO,max activity,at 19.5 µM unless noted,7.04%
Cc1cccc(S(=O)(=O)N2CC[C@@H]3[C@@H](CO)Nc4ccc(-c5ccccc5F)cc4[C@@H]32)c1,max activity,at 19.5 µM unless noted,-19% [at 0.6 µM]
COc1ccccc1-c1ccc2c(c1)[C@H]1[C@H](CCN1Cc1ccccc1F)[C@@H](CO)N2,max activity,at 19.5 µM unless noted,20.2%
CCC(=O)N1CC[C@@H]2[C@H]1c1cc(C#Cc3ccccc3F)ccc1N[C@@H]2CO,max activity,at 19.5 µM unless noted,-12.6%
COc1ccccc1-c1ccc2c(c1)[C@H]1[C@H](CCN1S(=O)(=O)c1ccc(C)cc1)[C@@H](CO)N2,max activity,at 19.5 µM unless noted,21.4%
COC[C@]12CCC[C@@H]1CN(S(=O)(=O)c1cccc(OC)c1)C2,max activity,at 19.5 µM unless noted,17.2%
CN(C)CCN1CCC2(CCCN(C(=O)C3CCOC3)C2)C1=O (configuration not stated),max activity,at 19.5 µM unless noted,31.3%
COCC1CN(C(=O)c2ccccc2F)Cc2cnn(CC3CC3)c21 (configuration not stated),max activity,at 19.5 µM unless noted,-15.3% [at 10 µM]
Cc1ccccc1-c1ccc([C@@H]2[C@@H](CO)N3C(=O)CN(C(=O)c4ccncc4)C[C@@H]23)cc1,max activity,at 19.5 µM unless noted,15% [at 0.16 µM]
COc1ccccc1S(=O)(=O)N1CC[C@H]2[C@H](CO)Nc3ccc(-c4ccc(C#N)cc4)cc3[C@H]21,max activity,at 19.5 µM unless noted,19% [at 21 µM]
c1cc(-c2nccn2CCn2ccnc2)ccn1,max activity,at 19.5 µM unless noted,7.6% [at 0.16 µM]
O=C(NCc1ccccc1)c1cc(-c2cnc(N3CCCC3)nc2)cn1CC1CC1,max activity,at 19.5 µM unless noted,-17.4% [at 10 µM]
O=C(Nc1ccccc1)c1ncn2c1CN(CC1CC1)S(=O)(=O)c1ccccc1-2,max activity,at 19.5 µM unless noted,-5.31% [at 1.2 µM]
COc1ccccc1C#Cc1ccc([C@H]2[C@@H](CO)N3CCCCN(C(=O)C4CCC4)C[C@H]23)cc1,max activity,at 19.5 µM unless noted,11% [at 0.16 µM]
CN(C)CCOCC12CCCOC1CCN(C(=O)c1cccn1C)C2 (configuration not stated),max activity,at 19.5 µM unless noted,-18.9% [at 5 µM]
CC(C)COC1CC2(CCN(C(=O)c3cccn3C)CC2)C1,max activity,at 19.5 µM unless noted,9.82% [at 0.3 µM]
CC(C)C#Cc1ccc([C@@H]2[C@@H](CO)N3C(=O)CN(C(=O)NC4CCCC4)C[C@H]23)cc1,max activity,at 19.5 µM unless noted,-5.34%
COCC(=O)N1CC(=O)N2[C@H](CO)[C@H](c3ccc(C#CC4CC4)cc3)[C@@H]2C1,max activity,at 19.5 µM unless noted,-9.08% [at 5 µM]
